PubChem BioAssay
The source made the active and inactive calls.

Legend:
[1] = tested on: PRMT1 (protein arginine N-methyltransferase 1); assay: small molecules binding arginine methyltransferase PRMT1 – biochemical, small-molecule microarray, 635 nm fluorescence, primary screen (AID 1088); details: higher = more signal;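 also: binding of Prmt1 protein to compounds spotted on small-molecule microarray slides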
[2] = growth effects on S. cerevisiae YJM789 – YJM789 clinical isolate, OD600, 24 h, basal, primary screen (AID 1089); details: higher = more signal, called active from +8 up or from −8 down;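 also: growth of clinical yeast isolate S. cerevisiae YJM 789 seeded 1000 cells per well; test concentration not given here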
[3] = S. pombe growth modifiers, basal conditions – strain 972, OD600, 24 h, no modulator, primary screen (AID 1090);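 also: basal condition with compound alone and no growth modifier present; test concentration not given here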; details: S. pombe 972 growth, higher = more signal, called active from +8 up or from −8 down
[4] = budding yeast growth modifiers under rapamycin – strain BY4716, OD600, 96 h, primary screen (AID 1091); also: test concentration not given here; details: S. cerevisiae BY4716 + rapamycin, higher = more signal, called active from +8 up or from −8 down
[5] = target: Torsin-1A-interacting protein 2 (Homo sapiens) (UniProt Q8NFQ8); assay: small molecules binding lysate-expressed LULL1 – cell lysate, human LULL1 lysate, 635/667 nm fluorescence, primary screen (AID 1092); details: small-molecule microarray, hLULL1 lysate binding, 635 nm fluorescence; higher = more signal;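 also: probe is lysate of COS7 cells overexpressing human LULL1; score merges per-feature 667 nm fluorescence with signal-to-noise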
Chain of Torsin-1A-interacting protein 2 (Homo sapiens) (Q8NFQ8 whole entry, looked up): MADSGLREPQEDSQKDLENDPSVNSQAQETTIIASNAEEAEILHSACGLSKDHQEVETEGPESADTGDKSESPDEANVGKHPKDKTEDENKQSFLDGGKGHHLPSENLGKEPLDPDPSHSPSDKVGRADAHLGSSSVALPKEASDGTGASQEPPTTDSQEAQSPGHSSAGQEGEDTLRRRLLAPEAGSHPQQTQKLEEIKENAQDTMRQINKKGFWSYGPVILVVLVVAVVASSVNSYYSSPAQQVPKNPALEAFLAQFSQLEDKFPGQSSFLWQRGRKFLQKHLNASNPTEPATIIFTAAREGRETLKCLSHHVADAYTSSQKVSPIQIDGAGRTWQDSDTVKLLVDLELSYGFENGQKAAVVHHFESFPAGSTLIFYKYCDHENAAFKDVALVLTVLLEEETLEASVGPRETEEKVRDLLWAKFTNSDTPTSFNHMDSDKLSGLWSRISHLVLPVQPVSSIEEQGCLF

[6] = optical density change of DRC41 E. coli – strain DRC41, OD650, 24 h, E. coli filamentation project, primary screen (AID 1093);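 also: MC1000 strain lacking acrAB efflux and sulA so SOS filamentation is blocked; test concentration not given here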; details: E. coli DRC41 growth, higher = more signal, called active from +8 up or from −8 down
[7] = probe aLefty2 binding to arrayed compounds – biochemical, biotinylated probe, 635/667 nm fluorescence, primary screen (AID 1094); details: small-molecule microarray, higher = more signal;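 also: score merges spot fluorescence near 667 nm with spot signal-to-noise ratio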
[8] = tested on: Noggin (protein binding on small-molecule microarray); assay: small molecules binding Noggin protein – biochemical, 635/667 nm fluorescence, primary screen (AID 1095); details: 635 nm fluorescence, higher = more signal;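 also: score merges 667 nm feature fluorescence with signal to noise over triplicate slides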
[9] = target: Neurogenic locus notch homolog protein 3 (Homo sapiens) (UniProt Q9UM47); assay: small molecules binding NOTCH3 protein – biochemical, 635/667 nm fluorescence, primary screen (AID 1096); details: small-molecule microarray, 635 nm fluorescence, higher = more signal
Chain of Neurogenic locus notch homolog protein 3 (Homo sapiens) (Q9UM47 whole entry, looked up): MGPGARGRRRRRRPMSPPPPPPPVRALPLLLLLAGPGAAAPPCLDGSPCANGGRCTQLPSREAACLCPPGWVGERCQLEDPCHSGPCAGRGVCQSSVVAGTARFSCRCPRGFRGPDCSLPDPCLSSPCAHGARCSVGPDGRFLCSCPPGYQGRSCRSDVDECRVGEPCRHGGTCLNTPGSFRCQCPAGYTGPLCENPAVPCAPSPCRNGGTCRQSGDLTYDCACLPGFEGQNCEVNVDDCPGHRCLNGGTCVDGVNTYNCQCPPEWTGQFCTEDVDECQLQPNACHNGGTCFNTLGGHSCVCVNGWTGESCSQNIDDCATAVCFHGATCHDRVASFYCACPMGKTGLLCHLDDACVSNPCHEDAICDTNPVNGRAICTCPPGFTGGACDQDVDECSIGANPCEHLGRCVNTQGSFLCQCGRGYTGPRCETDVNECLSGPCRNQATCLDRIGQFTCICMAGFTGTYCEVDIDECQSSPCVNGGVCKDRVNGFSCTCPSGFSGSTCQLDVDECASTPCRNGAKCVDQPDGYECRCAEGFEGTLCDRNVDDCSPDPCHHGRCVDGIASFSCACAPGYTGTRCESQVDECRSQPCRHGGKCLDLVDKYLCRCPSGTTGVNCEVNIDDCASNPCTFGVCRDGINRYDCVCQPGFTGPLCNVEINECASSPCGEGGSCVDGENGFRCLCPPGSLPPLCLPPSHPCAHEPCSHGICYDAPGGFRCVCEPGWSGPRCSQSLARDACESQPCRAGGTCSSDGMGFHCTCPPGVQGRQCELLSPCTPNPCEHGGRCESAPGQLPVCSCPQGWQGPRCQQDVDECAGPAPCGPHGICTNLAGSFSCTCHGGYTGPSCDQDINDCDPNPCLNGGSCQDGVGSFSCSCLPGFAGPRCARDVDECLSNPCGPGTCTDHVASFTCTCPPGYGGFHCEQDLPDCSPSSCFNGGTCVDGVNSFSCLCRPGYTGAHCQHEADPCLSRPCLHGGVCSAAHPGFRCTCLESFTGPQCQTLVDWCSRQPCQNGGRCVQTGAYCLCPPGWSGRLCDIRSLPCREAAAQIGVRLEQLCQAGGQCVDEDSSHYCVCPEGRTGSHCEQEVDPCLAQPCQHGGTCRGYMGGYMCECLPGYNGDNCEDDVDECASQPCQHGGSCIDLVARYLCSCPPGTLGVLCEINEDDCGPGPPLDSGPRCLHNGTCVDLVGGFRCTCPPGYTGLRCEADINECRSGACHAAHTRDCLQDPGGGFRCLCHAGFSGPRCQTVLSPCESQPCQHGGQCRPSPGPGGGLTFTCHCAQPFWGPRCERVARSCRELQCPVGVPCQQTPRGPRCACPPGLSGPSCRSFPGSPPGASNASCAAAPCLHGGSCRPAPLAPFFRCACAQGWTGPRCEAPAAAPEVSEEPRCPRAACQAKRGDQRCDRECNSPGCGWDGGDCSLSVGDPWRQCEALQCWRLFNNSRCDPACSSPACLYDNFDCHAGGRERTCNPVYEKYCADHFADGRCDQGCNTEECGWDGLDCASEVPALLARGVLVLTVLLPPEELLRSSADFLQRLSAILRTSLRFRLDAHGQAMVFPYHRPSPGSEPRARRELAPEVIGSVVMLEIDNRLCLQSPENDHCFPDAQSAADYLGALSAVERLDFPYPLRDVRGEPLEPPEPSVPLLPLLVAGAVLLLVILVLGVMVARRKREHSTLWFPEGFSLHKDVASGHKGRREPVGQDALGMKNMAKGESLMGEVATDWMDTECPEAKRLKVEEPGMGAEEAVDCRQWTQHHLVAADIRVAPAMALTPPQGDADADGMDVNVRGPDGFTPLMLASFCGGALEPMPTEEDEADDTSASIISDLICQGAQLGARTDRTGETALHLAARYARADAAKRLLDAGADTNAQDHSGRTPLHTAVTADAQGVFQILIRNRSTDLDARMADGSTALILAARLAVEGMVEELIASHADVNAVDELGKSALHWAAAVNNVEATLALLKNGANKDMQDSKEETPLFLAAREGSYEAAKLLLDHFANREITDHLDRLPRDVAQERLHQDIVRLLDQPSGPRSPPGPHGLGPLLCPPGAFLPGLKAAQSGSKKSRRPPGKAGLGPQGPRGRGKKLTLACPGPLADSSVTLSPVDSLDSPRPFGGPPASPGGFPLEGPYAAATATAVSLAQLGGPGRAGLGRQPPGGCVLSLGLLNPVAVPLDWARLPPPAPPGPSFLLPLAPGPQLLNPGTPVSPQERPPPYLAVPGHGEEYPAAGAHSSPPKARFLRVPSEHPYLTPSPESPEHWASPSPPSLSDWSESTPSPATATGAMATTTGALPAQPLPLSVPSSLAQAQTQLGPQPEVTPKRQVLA

[10] = probe aEGFR binding to arrayed compounds – biochemical, biotinylated probe, 635/667 nm fluorescence, primary screen (AID 1097); details: small-molecule microarray, higher = more signal;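 also: probe is a biotinylated anti-EGFR antibody binding compounds printed on slides; score combines fluorescence near 667 nm and signal to noise of each spot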

SMILES	composite z-score [1]	z-score [2]	z-score [3]	z-score [4]	composite z-score [5]	z-score [6]	composite z-score [7]	composite z-score [8]	composite z-score [9]	composite z-score [10]
COc1ccc(CCNC(=O)[C@@]2(Sc3ccc(C)cc3)CC(=O)N(C(C)C)[C@@H]2c2ccc(CO)cc2I)cc1	0.163	-0.971 (inactive)	-0.693 (inactive)	0.706 (inactive)	0.468	-0.236 (inactive)	-0.183	-0.778	-0.343	-0.189
COC(=O)[C@H](Cc1ccccc1)N[C@@H](/C=C/C1CC1)[C@H](O)Cc1ccccc1	0.136	-0.701 (inactive)	-7.84 (inactive)	-0.581 (inactive)	0.521	-0.296 (inactive)	-0.127	-0.327	-0.505	-0.218
Cc1nc2cc(Br)ccc2c(=O)o1	0.648	-0.764 (inactive)	0.597 (inactive)	-1.07 (inactive)	1.27	-1.07 (inactive)	-0.082	0.198	1.04	0.104
CC#CC(=O)Oc1ccccc1C=CC(=O)OCC	0.779	-2.32 (inactive)	-15.4 (active)	-2.16 (inactive)	1.33	0.316 (inactive)	-0.0549	0.664	0.225	-0.0531
COCCOC(=O)N1C(=O)[C@@]2(c3cc(C#Cc4ccc(OC)cc4)ccc31)[C@H](c1ccc(O)cc1)N1[C@H](c3ccccc3)[C@H](c3ccccc3)OC(=O)[C@H]1[C@@H]2C(=O)N1CCc2cc(OC)c(OC)cc2C1	1.55	0.728 (inactive)	-0.133 (inactive)	0.803 (inactive)	2.49	1.37 (inactive)	-0.0412	0.75	1.08	-0.115
CO[C@H]1O[C@H](CO)[C@@H](OC(=O)Nc2ccccc2)[C@H](OC(=O)Nc2ccccc2)[C@@H]1OC(=O)Nc1ccccc1	1.53	1.24 (inactive)	0.975 (inactive)	3.37 (inactive)	3.66	-0.0493 (inactive)	0.232	1.38	1.06	0.138
CC(C)C(O)C1C=CC2C(=O)NC(=O)C2N1Nc1ccc(Cl)cc1Cl (stereo not given)	0.119	0.376 (inactive)	-0.843 (inactive)	1.5 (inactive)	3.18	-0.805 (inactive)	0.112	-0.463	0.0316	-0.122
NC(=O)NCC#Cc1ccc2c(c1)[C@]1(C(=O)N2)[C@H](C(=O)Nc2nc3ccccc3s2)[C@H]2C(=O)O[C@H](c3ccccc3)[C@H](c3ccccc3)N2[C@@H]1c1ccccc1OCCO	1.54	1.17 (inactive)	1.33 (inactive)	3.48 (inactive)	3.85	1.5 (inactive)	-0.351	1.61	1.06	0.506
CC1CC/C=C\[C@H]2OC34C=CCN(Cc5ccccc5)C(=O)[C@H]3N(CCCO)C(=O)[C@@H]4C2C(=O)O1 (stereo not given in full)	0.398	-1.7 (inactive)	-1.25 (inactive)	-0.807 (inactive)	1.97	0.56 (inactive)	-0.254	-1.12	-0.106	-0.283
C=C(CCCC)/C(=C/C[C@@H](OC(=O)c1ccncc1)c1ccc(OCCO)cc1)c1cc(C(=O)OC)ccc1OC	1.53	0.594 (inactive)	0.199 (inactive)	0.279 (inactive)	1.66	0.22 (inactive)	-0.166	0.874	0.975	-0.12
O=C(NCCN1CCOCC1)C1N=C(c2ccc(OCCCO)cc2)N(c2ccccc2)O1 (stereo not given)	1.54	-0.101 (inactive)	-0.251 (inactive)	-0.36 (inactive)	3.22	1 (inactive)	0.443	1.19	0.0538	-0.0099
CN(C)CCCCCCNC(=O)[C@H]1C[C@H]2C(=O)N[C@@H](CCCCN)C(=O)N2[C@H]1c1cccc(OCCO)c1	1.56	-0.871 (inactive)	-9.2 (active)	-0.622 (inactive)	4.65	-0.15 (inactive)	1.76	2.06	1.01	1.12
COc1ccc(-c2cc3c(c(-c4ccc(Oc5ccccc5)cc4)n2)[Si](C(C)C)(C(C)C)OC3)cn1	0.483	1.32 (inactive)	0.955 (inactive)	1.88 (inactive)	-0.166	-0.984 (inactive)	-0.119	0.503	0.342	-0.26
CCCCN1CC=CC23O[C@@H]4C=CCCOC(=O)C4[C@H]2C(=O)N(CCCCCCO)[C@@H]3C1=O (stereo not given in full)	1.31	-0.0739 (inactive)	-0.576 (inactive)	0.2 (inactive)	1.74	-0.444 (inactive)	-0.462	-0.235	0.294	-0.227
COC(=O)[C@@]1(Cc2ccc(OC)cc2)[C@H]2c3cc(C(=O)N(C)C)n(CCc4ccccn4)c3C[C@H]2CN1C(=O)c1ccccc1	-0.663	0.735 (inactive)	1.55 (inactive)	2.81 (inactive)	2.5	-0.901 (inactive)	1.09	-0.307	0.0532	0.865
C=CCC(OC(C)=O)[C@@H]1[C@@H](N(Cc2ccc(-c3ccccc3)cc2)C(=O)Cc2ccc(OC)cc2)c2cc(OCCCO)ccc2N1C(=O)Cc1ccc2ccccc2c1 (stereo not given in full)	-0.137	-0.74 (inactive)	-0.619 (inactive)	-0.238 (inactive)	1.09	-0.263 (inactive)	-0.153	-0.688	-0.0042	-0.177
C=CCC(OC(C)=O)[C@@H]1[C@@H](N(Cc2ccc(-c3cccc(C(F)(F)F)c3)o2)C(=O)c2ccc(C)cc2)c2cc(OCCCO)ccc2N1C(=O)Cc1ccc2ccccc2c1 (stereo not given in full)	0.0457	0.677 (inactive)	-0.0286 (inactive)	0.303 (inactive)	-0.0958	1.6 (inactive)	-0.0674	-0.408	-0.624	-0.108
CC1CC/C=C\[C@H]2OC34C=CCN(C(C)(C)C)C(=O)[C@H]3N(C(C)CO)C(=O)[C@@H]4C2C(=O)O1 (stereo not given in full)	-0.282	0.214 (inactive)	-0.538 (inactive)	-0.0168 (inactive)	-0.656	-0.434 (inactive)	-0.207	0.0449	-0.454	-0.27
NC(=O)NCC#Cc1ccc2c(c1)[C@]1(C(=O)N2)[C@H](c2ccccc2OCCO)N2[C@H](c3ccccc3)[C@H](c3ccccc3)OC(=O)[C@H]2[C@@H]1C(=O)Nc1nc2ccccc2s1	1.24	1.99 (inactive)	1.61 (inactive)	3.78 (inactive)	2.49	1.15 (inactive)	-0.0416	0.288	0.773	-0.178
O=C1C[C@@](C(=O)NCCN2CCOCC2)(c2ccc([N+](=O)[O-])cc2)[C@@H](c2ccc(CO)cc2)N1CC12CC3CC(CC(C3)C1)C2	1.53	-1.41 (inactive)	-17.2 (active)	-1.37 (inactive)	3.31	-2.26 (inactive)	0.0211	1.4	1.09	0.0778
C[C@H]1NC(=O)[C@@]23C(=O)N[C@@H](Cc4ccccc4)C2[C@H](C)[C@@]2(C)O[C@H]2C3/C=C/C/C=C\CNC(=O)[C@@H]2CCCN2C1=O (stereo not given in full)	-0.0905	-0.185 (inactive)	-0.769 (inactive)	-1.52 (inactive)	0.697	0.1 (inactive)	-0.166	1.15	1.01	-0.139
CC(C)C(=C=CC[C@@H](O)c1ccc(OCCO)cc1)C[C@@H](O)c1ccccn1	1.19	-1 (inactive)	-0.141 (inactive)	-0.347 (inactive)	-0.27	-0.162 (inactive)	-0.235	1.08	0.813	-0.133
CCOC(=O)[C@H]1C/C=C/C[C@H](C(=O)OCC)C(=O)O[C@H]2[C@@H](OC)O[C@H](CO)[C@@H](OC(=O)c3c(OC)cccc3OC)[C@@H]2OC1=O	1.33	0.172 (inactive)	-1.13 (inactive)	3.72 (inactive)	2.86	-0.901 (inactive)	0.573	1.15	0.982	-0.0921
OCCCC1=CC(c2cccs2)N(Cc2cc3c(cc2Br)OCO3)CC1 (stereo not given)	0.591	-0.678 (inactive)	-1.05 (inactive)	-0.274 (inactive)	1.17	-0.414 (inactive)	0	0.915	0.208	-0.0304
COc1ccc(/C=C/C=O)cc1	0.722	1.17 (inactive)	-7.83 (inactive)	1.01 (inactive)	-0.714	0.0062 (inactive)	-0.15	0.775	0.271	-0.045
COc1cc2c(cc1OC)CN(C(=O)[C@@H]1[C@H]3C(=O)O[C@H](c4ccccc4)[C@H](c4ccccc4)N3[C@H](c3ccccc3OCCO)[C@@]13C(=O)Nc1ccc(C#CCCO)cc13)CC2	1.56	1.47 (inactive)	-1.3 (inactive)	2.22 (inactive)	3.02	1.15 (inactive)	-0.108	0.772	1.08	-0.0624
CCCC#C[Si](O[C@H](CC)c1cn(Cc2cccc(Cl)c2)nn1)(C(C)C)C(C)C	0.756	-1.19 (inactive)	-9.34 (active)	-1.52 (inactive)	1.91	1.5 (inactive)	-0.0068	0.476	1.13	0.252
CN1C(=O)C2C=CC(C(O)c3ccc([N+](=O)[O-])cc3)N(N3CCCCC3)C2C1=O (stereo not given)	0.957	0.462 (inactive)	0.647 (inactive)	0.19 (inactive)	2.69	-1.74 (inactive)	0.347	-0.245	1.07	0.161
CC(C)c1ccc(NN2C(C(O)c3ccc(B(O)O)cc3)C=CC3C(=O)N(c4ccccc4)C(=O)C32)cc1 (stereo not given)	0.815	0.0686 (inactive)	-4.4 (inactive)	0.617 (inactive)	2.99	-0.41 (inactive)	0.413	-0.266	1.11	-0.0179
